Structures are written as SMILES. Values joined by “and” are separate entries in the source; they are usually repeats but may differ in a detail not shown here. Equal entries are not always repeated. Results filed as inconclusive are left out. Where a call stands in place of a potency, no number is given. A number with no mark means an inactive call. Active and inactive are the calls of the source. Calls come from the whole dose curve; as a rule, active = well fitted curve in the direction sought with a large enough effect; inconclusive = small, poorly fitted or top-dose-only effect, or another doubt; inactive = no such curve, though single readings can be large; an effect the other way counts as inactive or inconclusive.
Note: nearly all actives have a fitted effect of over 70% in size.
Potency is the fitted concentration of half-maximal effect.

The nature of one assay: Primary qHTS for inhibitors of nuclear receptor binding SET domain protein 2 (NSD2) in an isogenic RCH-ACV NSD2 p.E1099K mutant (9B) (AID 1645876). Particulars: RCH-ACV NSD2 E1099K (9B) viability, CellTiter-Glo, 72 h; series mostly up to 44.9 µM. (In general: In qHTS, concentration-response curves come from the screen itself.)
Turning to `C=C1OC2CC(C(=O)O)C=CC2NC1=O` (centres undefined), the Potency entry is “inactive”.
On the same count and under the same terms, then `C=C(C)C(=O)O[C@H]1CC2=CC(C/C(C)=C\[C@H]3OC(=O)C(=C)[C@H]13)OC2=O` (some centres undefined), with 5.05 µM (active).
Still for that read-out and setting: then `CCC1=CC2CN(C1)Cc1c([nH]c3ccccc13)[C@@](C(=O)OC)(c1cc3c(cc1OC)N(C)[C@H]1[C@@](O)(C(=O)OC)[C@H](OC(C)=O)[C@]4(CC)C=CCN5CC[C@]31[C@@H]54)C2` (some centres undefined), with 0.0796 µM (active).
The same measure, in the same setting: next, `NC1CCCCN(c2c(F)cc3c(=O)c(C(=O)O)cn(C4CC4)c3c2Cl)C1` (centres undefined): “inactive”.
As to `CC(=O)N[C@H]1[C@H](O[C@H]2CC[C@@]3(C)C(CC[C@]4(C)C3CC=C3C5CC(C)(C)CC[C@]5(C(=O)O)[C@H](O)C[C@]34C)C2(C)C)O[C@H](CO[C@@H]2OC[C@H](O)[C@H](O)[C@H]2O[C@@H]2OC[C@@H](O)[C@H](O)[C@H]2O)[C@@H](O)[C@@H]1O` (some centres undefined), the activity change, negative = viability loss was -10% [at 9.23 µM].
Consider `O=C1NC(=O)C(c2cn(-c3ccccc3)nc2-c2ccc(F)cc2)N1` (centres undefined), for which the Potency entry is “inactive”.
On the same count and under the same terms, then `COC1=CC(=O)CC(C)C12Oc1cc(OC)cc(O)c1C2=O` (centres undefined), with “inactive”; and `C/C=C/C=C/C(=O)N1CC[C@]23c4ccccc4N[C@H]4N(C)c5cccc6c5[C@@]42CCN([C@H]6C2OC2(C)C)[C@H]13` (some centres undefined), with “inactive”.
As for `C(#Cc1nc2ncccc2nc1OCCN1CCCC1)c1ccccc1`, the Potency was 2.58 µM (active).
`CC1C(OC(=O)c2ccccc2)C(O)C2C(C(=O)O)=COC(OC3OC(CO)C(O)C(O)C3O)C12` (centres undefined): the Potency result was “inactive”.
Still for that read-out and setting: then `O=C(O[C@H]1[C@@H]2C=CO[C@@H](O[C@@H]3O[C@H](CO)[C@@H](O)[C@H](O)[C@H]3O)[C@@H]2[C@@]2(CO)O[C@@H]12)c1ccccc1`, with “inactive”; and `C[C@@H]1C(=O)O[C@H]2[C@@H](O)C34[C@H]5C[C@@H](C(C)(C)C)C36[C@@H](OC(=O)[C@@H]6O)O[C@@]4(C(=O)O5)[C@@]12O` (some centres undefined), with “inactive”; and `CC1=C(C(=O)O)/C(=C\CO[C@@H]2O[C@H](CO)[C@@H](O)[C@H](O)[C@H]2O)C(OC(=O)/C=C\c2ccc(O)cc2)C1` (some centres undefined), with “inactive”.
Still for that read-out and setting: next, `Cn1c(=O)cc(N2CCCC(N)C2)n(Cc2cc(F)ccc2C#N)c1=O` (centres undefined): “inactive”; `CC1=C(CO)C(=O)O[C@@H]([C@@H](C)[C@H]2CC[C@H]3[C@@H]4C[C@H]5O[C@]56[C@@H](O)C=CC(=O)[C@]6(C)[C@H]4CC[C@]23C)C1`: 448 nM (active) and 263 nM (active); `CC1(C)C=CN2C(=O)C3=CCCN3C(=O)[C@@H]2C[C@@]12Nc1ccccc1C2=O`: “inactive”.
Same read-out and setting: next, `CC1(C(=O)O)CCCC2(C)C3CCC4CC3(CCC12)CC4=O` (centres undefined): “inactive”; `C=C1C[C@]23C[C@H]1CC[C@H]2[C@]1(C)CCC[C@@](C)(C(=O)O)[C@H]1[C@@H]3C(=O)O`: “inactive”.
As to `OC[C@H]1O[C@@H](Oc2ccccc2)[C@H](O)[C@@H](O)[C@@H]1O`, the Potency result was “inactive”.
As to `C[C@@H]1CC[C@]2(C(=O)O[C@@H]3O[C@H](CO)[C@@H](O)[C@H](O)[C@H]3O)CC[C@]3(C)C(=CCC4[C@@]5(C)C[C@@H](O)[C@H](O)[C@@](C)(C(=O)O[C@H]6[C@H](O)C[C@@]7(C)C(CC[C@]8(C)C7CC=C7[C@H]9[C@](C(=O)O[C@@H]%10O[C@H](CO)[C@@H](O)[C@H](O)[C@H]%10O)(CC[C@@H](C)[C@@]9(C)O)CC[C@]78C)[C@@]6(CO)C(=O)O)C5CC[C@]43C)[C@@H]2[C@]1(C)O` (some centres undefined), the outcome is “inactive [at 9.23 µM]”.

The nature of a further assay: Primary qHTS for inhibitors of nuclear receptor binding SET domain protein 2 (NSD2) in an RCH-ACV wild type WT cells (2C) (AID 1645877). Particulars: RCH-ACV (leukaemia line) NSD2 WT (2C) viability, CellTiter-Glo, 72 h; series mostly up to 44.9 µM.
For `O=C(O)c1ccc(OC2OC(CO)C(O)C(O)C2O)cc1` (centres undefined), the Potency result was “inactive”.
The same measure, in the same setting: next, `CC1CC(C(O)C(C)(C)O)OC2CC3(C)C4(C)CCC5C(C)(C)C(=O)CCC5(C)C4CCC3(O)C12O` (centres undefined): “inactive”.
For `O=C1NC(=O)C(c2cn3c4c(cccc24)CCC3)C1c1c[nH]c2ccccc12` (centres undefined), the Potency is 916 nM (active).
Still for that read-out and setting: then `CC(=O)OC12COC1CC(O)C1(C)C(=O)C(O)C3=C(C)C(OC(=O)C(O)C(NC(=O)OC(C)(C)C)c4ccccc4)CC(O)(C(OC(=O)c4ccccc4)C21)C3(C)C` (centres undefined), with “inactive”; and `CC12CCC(OC3OC(CO)C(O)C(OC4OC(CO)C(O)C(O)C4O)C3O)CC1CCC1C2CCC2(C)/C(=C3/COC(=O)C3)CCC12O` (centres undefined), with “inactive”; and `CC1(C)CCCC2(C)C(C(=O)O)=CCC12` (centres undefined), with “inactive”.
With `CC(=O)OC1C(c2ccccc2)CCC(c2ccccc2)C1OC(C)=O` (centres undefined), the Potency result is “inactive”.
The same measure, in the same setting: next, `COc1cc2c(cc1O)[C@H](c1ccc(O[C@@H]3O[C@H](CO)[C@@H](O)[C@H](O)[C@H]3O)c(OC)c1)[C@@H](CO)[C@](O)(CO)C2`: “inactive”.
Take `C[C@H]1CC[C@@]2(OC1)O[C@H]1CC3C4CC[C@H]5C[C@@H](O)[C@H](O)C[C@]5(C)C4=CC(=O)[C@]3(C)[C@H]1[C@@H]2C` (some centres undefined): the Potency entry was “inactive”.
Still for that read-out and setting: then `CC(C)c1cc(C(=O)N2CC[C@H](NC(=O)C3CC3)C2)n[nH]1`, with “inactive”; and `CC1(C)CC(=O)C2=C(C1)NC(=S)NC2c1cccc(O)c1` (centres undefined), with 817 nM (active); and `CC(=O)C=C=C1C(C)(C)CC(O[C@@H]2O[C@H](CO)[C@@H](O)[C@H](O)[C@H]2O)CC1(C)O` (some centres undefined), with “inactive”.
On the same count and under the same terms, then `CS(=O)(=O)c1ccc(-c2nnc(/C=C/c3nnc(-c4ccc(C#N)cc4)o3)n2-c2ccccc2Cl)nc1`, with “inactive”; and `C=C1C(O)C(O)C2(CC3C(C)=CCC4C(C)(CO)CCCC34C)OC2C1O` (centres undefined), with “inactive”.
As to `C/C=C/C=C/[C@@H]1O[C@](O)([C@H](CC)C(=O)NC/C=C/C=C(\C)[C@@H](OC)[C@@H](C)C2OC(/C=C/C=C/C=C(\C)C(=O)c3c(O)cc[nH]c3=O)[C@H](O)[C@@H]2O)[C@H](O)[C@H](O)C1(C)C` (some centres undefined), the Potency entry is “inactive”.
On the same count and under the same terms, then `C[S+](CC[C@H](N)C(=O)[O-])C[C@H]1O[C@@H](n2cnc3c(N)ncnc32)[C@H](O)[C@@H]1O` (some centres undefined), with “inactive”.
The same measure, in the same setting: then `COc1cccc2cc3c(c(O[C@@H]4O[C@H](CO[C@@H]5O[C@H](CO)[C@@H](O)[C@H](O)[C@H]5O)[C@@H](O)[C@H](O)[C@H]4O)c12)C(C)OC3=O` (some centres undefined), with “inactive”; and `CC1=C(C)C(=O)OC(C(C)C2CCC3C4CC=C5CC(OC6OC(COC7OC(CO)C(O)C(O)C7O)C(O)C(O)C6O)CC(O)C5(C)C4CCC23C)C1` (centres undefined), with “inactive”.
Take `C[C@@H]1O[C@@H](O[C@H]2[C@H](O)[C@@H](O[C@@H]3O[C@H](CO)[C@@H](O)[C@H](O[C@@H]4O[C@H](CO)[C@@H](O)[C@H](O)[C@H]4O)[C@H]3O)[C@H](O[C@H]3CC[C@@]4(C)C(=CC[C@@H]5C4CC[C@@]4(C)C5C[C@@H]5OC6(CC[C@@](C)(CO[C@@H]7O[C@H](CO)[C@@H](O)[C@H](O)[C@H]7O)O6)[C@@H](C)[C@@H]54)C3)O[C@@H]2CO)[C@H](O)[C@H](O)[C@H]1O` (some centres undefined): the activity change, negative = cell killing was -26.3% [at 9.23 µM].
With `C=C1OC2CC(C(=O)O)C=CC2NC1=O` (centres undefined), the Potency entry is “inactive”.
On the same count and under the same terms, then `C=C(C)C(=O)O[C@H]1CC2=CC(C/C(C)=C\[C@H]3OC(=O)C(=C)[C@H]13)OC2=O` (some centres undefined), with 3580 nM (active); and `CCC1=CC2CN(C1)Cc1c([nH]c3ccccc13)[C@@](C(=O)OC)(c1cc3c(cc1OC)N(C)[C@H]1[C@@](O)(C(=O)OC)[C@H](OC(C)=O)[C@]4(CC)C=CCN5CC[C@]31[C@@H]54)C2` (some centres undefined), with 31.7 nM (active).
In the case of `NC1CCCCN(c2c(F)cc3c(=O)c(C(=O)O)cn(C4CC4)c3c2Cl)C1` (centres undefined), the Potency entry is “inactive”.
On to `CC(=O)N[C@H]1[C@H](O[C@H]2CC[C@@]3(C)C(CC[C@]4(C)C3CC=C3C5CC(C)(C)CC[C@]5(C(=O)O)[C@H](O)C[C@]34C)C2(C)C)O[C@H](CO[C@@H]2OC[C@H](O)[C@H](O)[C@H]2O[C@@H]2OC[C@@H](O)[C@H](O)[C@H]2O)[C@@H](O)[C@@H]1O` (some centres undefined), for which the activity change, negative = cell killing was 3.06% [at 9.23 µM].
As to `O=C1NC(=O)C(c2cn(-c3ccccc3)nc2-c2ccc(F)cc2)N1` (centres undefined), the Potency entry was “inactive”.
Regarding `COC1=CC(=O)CC(C)C12Oc1cc(OC)cc(O)c1C2=O` (centres undefined), the Potency entry was “inactive”.
Take `C/C=C/C=C/C(=O)N1CC[C@]23c4ccccc4N[C@H]4N(C)c5cccc6c5[C@@]42CCN([C@H]6C2OC2(C)C)[C@H]13` (some centres undefined): the Potency entry is “inactive”.
On to `C(#Cc1nc2ncccc2nc1OCCN1CCCC1)c1ccccc1`, for which the Potency is 2300 nM (active).
Same read-out and setting: then `CC1C(OC(=O)c2ccccc2)C(O)C2C(C(=O)O)=COC(OC3OC(CO)C(O)C(O)C3O)C12` (centres undefined), with “inactive”.
Still for that read-out and setting: next, `O=C(O[C@H]1[C@@H]2C=CO[C@@H](O[C@@H]3O[C@H](CO)[C@@H](O)[C@H](O)[C@H]3O)[C@@H]2[C@@]2(CO)O[C@@H]12)c1ccccc1`: “inactive”; `C[C@@H]1C(=O)O[C@H]2[C@@H](O)C34[C@H]5C[C@@H](C(C)(C)C)C36[C@@H](OC(=O)[C@@H]6O)O[C@@]4(C(=O)O5)[C@@]12O` (some centres undefined): “inactive”.
Same read-out and setting: then `CC1=C(C(=O)O)/C(=C\CO[C@@H]2O[C@H](CO)[C@@H](O)[C@H](O)[C@H]2O)C(OC(=O)/C=C\c2ccc(O)cc2)C1` (some centres undefined), with “inactive”.
Consider `Cn1c(=O)cc(N2CCCC(N)C2)n(Cc2cc(F)ccc2C#N)c1=O` (centres undefined), for which the Potency result was “inactive”.
Still for that read-out and setting: then `CC1=C(CO)C(=O)O[C@@H]([C@@H](C)[C@H]2CC[C@H]3[C@@H]4C[C@H]5O[C@]56[C@@H](O)C=CC(=O)[C@]6(C)[C@H]4CC[C@]23C)C1`, with 709 nM (active) and 263 nM (active); and `CC1(C)C=CN2C(=O)C3=CCCN3C(=O)[C@@H]2C[C@@]12Nc1ccccc1C2=O`, with “inactive”; and `CC1(C(=O)O)CCCC2(C)C3CCC4CC3(CCC12)CC4=O` (centres undefined), with “inactive”.
On the same count and under the same terms, then `C=C1C[C@]23C[C@H]1CC[C@H]2[C@]1(C)CCC[C@@](C)(C(=O)O)[C@H]1[C@@H]3C(=O)O`, with “inactive”; and `OC[C@H]1O[C@@H](Oc2ccccc2)[C@H](O)[C@@H](O)[C@@H]1O`, with “inactive”.
`C[C@@H]1CC[C@]2(C(=O)O[C@@H]3O[C@H](CO)[C@@H](O)[C@H](O)[C@H]3O)CC[C@]3(C)C(=CCC4[C@@]5(C)C[C@@H](O)[C@H](O)[C@@](C)(C(=O)O[C@H]6[C@H](O)C[C@@]7(C)C(CC[C@]8(C)C7CC=C7[C@H]9[C@](C(=O)O[C@@H]%10O[C@H](CO)[C@@H](O)[C@H](O)[C@H]%10O)(CC[C@@H](C)[C@@]9(C)O)CC[C@]78C)[C@@]6(CO)C(=O)O)C5CC[C@]43C)[C@@H]2[C@]1(C)O` (some centres undefined): the activity change, negative = cell killing is 0.118% [at 9.23 µM].

Values taken from PubChem BioAssay (NCATS).
